Assay results published in PubChem BioAssay AID488984 (The Scripps Research Institute Molecular Screening Center, 2010).
A number with no mark means an inactive call. The source made the active and inactive calls. Cut-off read from the data, not from the text of the source: active = inhibition above about 55%; inactive = the rest.

The compounds below were run on SARS coronavirus 3C-like protease (3CLpro, nsp5) (assay: blockers of SARS 3CLpro activity – biochemical, fluorescence, set 2, late-stage follow-up (AID 488984)). Details: recombinant 3CLpro, fluorogenic peptide cleavage; at 100 µM; hits give high values.
Work on `CC(C)(C)NC(=O)C(c1cccnc1)N(C(=O)c1n[nH]c2ccccc12)C1CC1` (centres undefined) yielded an inhibition of 9.27%. With `CC(C)(C)NC(=O)C(c1ccsc1)N(C(=O)c1cccc2c1CCCC2)C1CC1` (centres undefined) the inhibition was 34.6%. In the case of `CC(=O)Nc1ccc(N(C(=O)Cn2c(C)nc3ccccc32)C(C(=O)NC(C)(C)C)c2ccsc2)cc1` (centres undefined), the inhibition is reported as 2.27%. Compound `CC(C)c1ccc(N(C(=O)c2n[nH]c3ccccc23)C(C(=O)NC(C)(C)C)c2cccnc2)cc1` (centres undefined) has an inhibition of 13.2%. `CC(C)(C)NC(=O)C(c1ccsc1)N(C(=O)c1ccco1)C1CC1` (centres undefined) showed an inhibition of 7.74%. `CC(C)(C)NC(=O)C(c1cccnc1)N(C(=O)Cc1c[nH]c2ccccc12)C1CC1` (centres undefined) was tested, and the inhibition was 8.97%. `CC(C)(C)NC(=O)C(c1ccsc1)N(C(=O)Cc1c[nH]c2ccccc12)c1ccc(F)cc1` (centres undefined) showed an inhibition of 17.7%. Compound `CC(C)(C)NC(=O)C(c1cccnc1)N(C(=O)Cc1cccnc1)c1ccc(F)cc1` (centres undefined) has an inhibition of 5.7%. Work on `CC(C)c1ccc(N(C(=O)Cc2c[nH]c3ccccc23)C(C(=O)NC(C)(C)C)c2ccsc2)cc1` (centres undefined) yielded an inhibition of 7.61%. `CC(C)(C)NC(=O)C(c1ccsc1)N(C(=O)Cc1cccnc1)C1CC1` (centres undefined) gave an inhibition of 25.9%. For `CC(C)c1ccc(N(C(=O)Cc2cccc3ccccc23)C(C(=O)NC(C)(C)C)c2ccsc2)cc1` (centres undefined), the inhibition was 8.43%. In the case of `CC(C)(C)NC(=O)C(c1cccnc1)N(C(=O)c1cccc2c1CCCC2)c1ccc(C(C)(C)C)cc1` (centres undefined), the inhibition is reported as 12.7%. `CC(C)(C)NC(=O)C(c1ccsc1)N(C(=O)c1ccc(C#N)cc1)c1ccc(OCF)cc1` (centres undefined) was tested, and the inhibition was 17.8%. `CC(=O)Nc1ccc(N(C(=O)Cn2ccnc2C)C(C(=O)NC(C)(C)C)c2ccsc2)cc1` (centres undefined) gave an inhibition of 2.36%. `CC(C)c1ccc(N(C(=O)c2cccc3c2CCCC3)C(C(=O)NC(C)(C)C)c2ccsc2)cc1` (centres undefined) gave an inhibition of 7.39%. `Cc1nc2ccccc2n1CC(=O)N(c1ccc(NC(=O)C(C)C)cc1)C(C(=O)NC(C)(C)C)c1ccsc1` (centres undefined) was tested, and the inhibition was 0.26%. With `CC(C)(C)NC(=O)C(c1cccnc1)N(C(=O)c1n[nH]c2ccccc12)c1ccc(F)cc1` (centres undefined) the inhibition was 9.24%. Compound `CC(C)c1ccc(N(C(=O)c2ccc(C(F)(F)F)nc2)C(C(=O)NC(C)(C)C)c2ccsc2)cc1` (centres undefined) has an inhibition of 8.21%. `CC(C)c1ccc(N(C(=O)Cc2cccnc2)C(C(=O)NC(C)(C)C)c2ccsc2)cc1` (centres undefined) gave an inhibition of 7.95%. For `CC(C)(C)NC(=O)C(c1ccsc1)N(C(=O)c1ccc(C(F)(F)F)nc1)C1CC1` (centres undefined), the inhibition was 11.3%. Work on `Cc1nccn1CC(=O)N(c1ccc(N)cc1)C(C(=O)NC(C)(C)C)c1ccsc1` (centres undefined) yielded an inhibition of 6.79%. In the case of `CC(C)c1ccc(N(C(=O)c2ccco2)C(C(=O)NC(C)(C)C)c2cccnc2)cc1` (centres undefined), the inhibition is reported as 65.6% (active). `CC(C)(C)NC(=O)C(c1cccnc1)N(C(=O)c1ccc(C(F)(F)F)nc1)c1ccc(C(C)(C)C)cc1` (centres undefined) gave an inhibition of 8.39%. `CC(C)(C)NC(=O)C(c1cccnc1)N(C(=O)c1cccc2c1CCCC2)c1ccc(OCF)cc1` (centres undefined) showed an inhibition of 16%. In the case of `CCC(=O)Nc1ccc(N(C(=O)Cn2ccnc2C)C(C(=O)NC(C)(C)C)c2ccsc2)cc1` (centres undefined), the inhibition is reported as 5.34%. `CC(=O)Nc1ccc(N(C(=O)Cn2cnc3ccccc32)C(C(=O)NC(C)(C)C)c2ccsc2)cc1` (centres undefined) was tested, and the inhibition was 2.63%. Work on `CC(C)(C)NC(=O)C(c1ccsc1)N(C(=O)Cc1cccc2ccccc12)C1CC1` (centres undefined) yielded an inhibition of 16.5%. Work on `CC(C)c1ccc(N(C(=O)c2ccco2)C(C(=O)NC(C)(C)C)c2ccsc2)cc1` (centres undefined) yielded an inhibition of 6.57%. `CC(C)(C)NC(=O)C(c1ccsc1)N(C(=O)Cn1nnc2ccccc21)c1ccc(C(C)(C)C)cc1` (centres undefined) gave an inhibition of 2.8%. `CC(C)(C)NC(=O)C(c1ccsc1)N(C(=O)Cc1c[nH]c2ccccc12)c1ccc(OCF)cc1` (centres undefined) was tested, and the inhibition was 35.6%. `CC(C)(C)NC(=O)C(c1ccsc1)N(C(=O)c1cccc2c1CCCC2)c1ccc(C(C)(C)C)cc1` (centres undefined) was tested, and the inhibition was 12.9%. `Cc1nccn1CC(=O)N(c1ccc(C(C)(C)C)cc1)C(C(=O)NC(C)(C)C)c1ccsc1` (centres undefined) gave an inhibition of 0.41%. In the case of `CC(C)(C)NC(=O)C(c1cccnc1)N(C(=O)Cc1cccc2ccccc12)c1ccc(OCF)cc1` (centres undefined), the inhibition is reported as 3.12%. `CC(C)(C)NC(=O)C(c1ccsc1)N(C(=O)Cn1cnc2ccccc21)c1ccc(C(C)(C)C)cc1` (centres undefined) gave an inhibition of 1.78%.
